# High-throughput results from PubChem BioAssay.
# Measles CPE – compounds protecting cells from measles virus cytopathic effect, primary screen, measles RdRp inhibitor project, single point, MLSMR library, absorbance; Measles virus-infected cells, CPE protection; protection (pct of control), % at 4 µM; 1.5% of 140,000 active; AID 841, 2007; in the data active = protection mostly above about 24%, no sharp cut-off; inactive = mostly below about 26%
# PostGolgi yeast – phenotypic screen on post-Golgi transport, primary screen. post-Golgi transport phenotypic cell assay. inhibition, % at 10 µM. 0.9% of 98,000 active. AID 739, 2007;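 also: yeast cells grown in 1536-well plates; yeast grown about 18 h at 30C before absorbance read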
# PostGolgi ctrl – growth inhibition of yeast control strain, primary screen, counter-screen for post-Golgi transport modulator project; efflux-deficient yeast background strain, growth absorbance A615, 16 h; inhibition, % at 10 µM; 5% of 98,000 active
# MT1-MMP txn act – MT1-MMP promoter reporter activation – cell-based, luciferase luminescence, primary screen. HT1080 MT1-MMP promoter luciferase reporter, overnight; active compounds read high. activation factor at 10 µM. 0.16% of 86,000 active. AID 750, 2007;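 active = activation factor of at least 2 for MT1-MMP transcription at 10 µM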
# Numbers without * were called inactive; x = no result shown. A selection: hits, their analogues and other compounds. The true share with any hit is near 5.3%. Rule as the data show it, unless noted: active = inhibition above about 30%; inactive = the rest.
SMILES,Measles CPE,PostGolgi yeast,PostGolgi ctrl,MT1-MMP txn act
Cc1cc(C(F)F)n2nc(C(=O)Nc3sc4c(c3C#N)CCC(C)C4)nc2n1 (centres undefined),4.1,30.4*,33.4*,1.1
CC(C)CCNC(=O)Cc1c(C(=O)O)[nH]c2ccc(Cl)cc12,45.5*,4.8,16.0,1.2
CC(C)(C)c1cc(NC(=O)COc2ccc(Br)cc2)n(-c2ccccc2)n1,3.7,4.3,36.5*,x
CC(C)(C)c1ccc(OCCC(=O)Nc2cccc(S(=O)(=O)N3CCCCC3)c2)cc1,2.6,x,x,x
CCOC(=O)c1sc(NC(=O)c2ccccc2OC)nc1C,7.6,-1.6,41.8*,x
Cc1cc(C)cc(C(=O)OCC(=O)NCc2cccs2)c1,5.8,x,x,x
Cc1cc(/C=C(/C#N)c2cccc(F)c2)c(C)n1-c1cccnc1,32.5,-2.5,37.3*,1.8
CC(Cc1cccs1)NC(=O)Nc1ccc(Cl)cc1 (centres undefined),15.3,15.6,11.6,x
Cc1ccc(CN2CCN(Cc3ccccc3C(F)(F)F)CC2)cc1,4.8,-0.6,21.2,x
O=C1CSC(c2ccc(F)cc2)N1c1nnc(C23CC4CC(CC(C4)C2)C3)s1 (centres undefined),0.7,2.2,17.0,x
CCc1nc(SCC(=O)N2CCc3ccccc32)c2oc3ccccc3c2n1,x,x,x,1.2
CCCCC(=O)NS(=O)(=O)c1ccc(N=NN2CCOCC2)cc1,10.6,x,x,x
Cc1ccc(OCc2ccc(C(=O)Nc3c(C)nn(Cc4c(F)c(F)c(F)c(F)c4F)c3C)o2)c([N+](=O)[O-])c1,2.5,-6.0,39.1*,x
C=CCc1ccc(OCCCCN2CC(C)OC(C)C2)c(OC)c1 (centres undefined),4.8,96.6*,43.3*,1.1
O=C(Nc1nccs1)c1cc(-c2ccccc2)nc2ccccc12,39.9*,x,x,x
Cc1cc(C)c(Nc2cc(S(=O)(=O)O)c(N)c3c2C(=O)c2ccccc2C3=O)c(C)c1,7.2,x,x,x
CCc1nnc(NS(=O)(=O)c2ccc(NC(=S)NC(=O)/C=C/c3ccccc3)cc2)s1,62.9*,x,x,x
CCOC(=O)N1CCN(C(=O)c2cnn3c(C)c(Cc4ccc(C)cc4)c(C)nc23)CC1,20.2,4.6,1.0,1.1
Cc1nc2ccc(NC(=O)c3ccc([N+](=O)[O-])cc3)cc2s1,3.2,x,x,x
Clc1ccc(OCc2nnc(SCc3nc4ccccc4[nH]3)n2Cc2ccco2)cc1,11.2,56.0*,57.0*,1.1
COc1ccc(N(C(C)=O)S(=O)(=O)c2cccc3cccnc23)cc1,3.8,x,x,x
Cc1noc(C)c1COC(=O)Cc1ccc(Cl)cc1,47.9*,-3.9,6.8,1
O=C(Cc1c(F)cccc1Cl)Nc1ccncc1,x,37.0*,25.1,1.2
COc1ccccc1NC(=O)CSC(N)=O,7.8,-6.7,3.5,1
CC(C)(C)c1ccc(-c2nnc(SCCC#N)n2C2CCCC2)cc1,11.2,-0.3,47.6*,1.1
SMILES,Measles CPE,PostGolgi yeast,PostGolgi ctrl,MT1-MMP txn act
CCOc1cc(S(=O)(=O)Nc2cc(C)cc(C)c2)ccc1Cl,2.5,-13.8,39.0*,1.2
Cc1cc(C)c2c3c(sc2n1)C(=O)N(Cc1ccccc1)CC(=O)N3,3.5,16.9,5.2,1
CCOC(=O)C(=CNc1cc(C)nn1-c1ccc(Cl)cc1)C(=O)OCC,0.1,2.4,40.1*,1.2
O=C(Nc1ccccc1Br)C1CC(=O)N(c2ccc3c4c(cccc24)CC3)C1 (centres undefined),5.7,x,x,x
CN1CCN(Cn2cc(/C=C/C(=O)c3ccccc3)c3ccccc32)CC1,19.3,15.5,34.0*,1.5
CCOC(=O)C1=C(C)Nc2ccccc2N=C1NC(=O)C(CC)c1ccccc1 (centres undefined),4.8,x,x,x
CCn1c(SCC(=O)N2CCCc3ccccc32)nc2cccnc21,2.6,8.9,-0.3,1.1
CCOc1ccc(CSCCNC(=S)Nc2ccccc2)cc1,34.2,x,x,x
CC(C)OC(=O)c1nnn(-c2nonc2N)c1CN1CCc2ccccc2C1,5.4,1.2,47.2*,1.2
Cc1c(Cl)cccc1NC(=O)[C@@H](NC(=O)c1ccccc1Cl)C(C)C,9.9,x,x,x
Cc1[nH]nc(N=CC2=C(O)CC(c3ccco3)CC2=O)c1-c1ccccc1 (centres undefined),17.8,3.6,45.4*,1.1
O=C(Cn1ncc2c(=O)oc3ccccc3c21)N1CCN(C(=O)c2ccco2)CC1,6.5,3.3,18.6,1.2
CCn1c(SC)nnc1-c1sc2cc(Cl)ccc2c1Cl,3.5,-3.1,69.8*,1.1
O=C(Nc1nccs1)c1cc(-c2ccco2)nc2ccccc12,3.1,x,x,x
CN1C(=O)/C(=C/c2ccccc2OCc2cccc(F)c2)NC1=S,8.1,-4.6,6.8,x
O=C(Nc1cccc(S(=O)(=O)NC2=NCCCCC2)c1)c1cc(-c2ccc(Cl)cc2)nc2ccccc12,3.1,x,x,x
CCOc1ccc(OCC)c(NC(=O)CN(c2ccc(C)cc2)S(=O)(=O)c2c(C)noc2C)c1,5.4,-1.3,4.8,1
CC(Sc1ccsc1[N+](=O)[O-])C(=O)NCCc1ccc(Cl)cc1 (centres undefined),24.0,70.2*,34.2*,1.1
O=C(NCCCNCc1ccccc1)c1ccccn1,14.8,4.8,36.1*,1.1
O=C(COc1ccc2oc(-c3ccccc3)cc(=O)c2c1)Nc1ccccc1,12.4,x,x,x
Cc1ccccc1NCN1C(=O)C2C3C=CC(C3)C2C1=O (centres undefined),2.6,-4.3,32.5*,1.2
Cc1[nH]nc2c1/C(=N\O)CC(C)(C)C2,4.3,-2.3,39.2*,1.2
CC1=C(C#N)C(NC(=O)c2cccc(Cl)c2)(C(F)(F)F)C(=O)N1 (centres undefined),11.5,x,x,x
Oc1ccc(Cl)cc1C(C#Cc1ccccc1)N1CCOCC1 (centres undefined),4.1,-1.5,20.3,x
CCOC(=O)c1cnc(-n2nc(C)cc2C)nc1Nc1ccccc1OC,11.6,4.6,1.3,x
SMILES,Measles CPE,PostGolgi yeast,PostGolgi ctrl,MT1-MMP txn act
CCOc1ccc(NC(=O)c2cccc3c2C(=O)N(CCOC)C3)cc1,25.0,2.7,30.7*,1
Cc1ccccc1OCc1nc2ccccc2c(=O)n1N,1.9,-2.4,5.9,1.3
CCn1c(SCc2ccccc2)nnc1-c1ccc(S(=O)(=O)N2CCCCC2)cc1,10.2,-0.9,9.0,1.1
CCOC(=O)C1=C(C)N(CCCCCC(=O)O)C(=O)NC1c1ccccc1OS(=O)(=O)c1ccccc1[N+](=O)[O-] (centres undefined),x,x,x,1.3
Cc1nn2c(N3CCN(c4ccccn4)CC3)cc(C(C)C)nc2c1-c1ccccc1,16.6,40.5*,98.9*,1.1
CCc1nnc(NC(=O)C2Cc3ccccc3CN2S(=O)(=O)c2ccc(C)cc2)s1 (centres undefined),2.9,5.3,40.6*,1.7
CCCCOc1ccc(C(=O)N/C(=C/C=C/c2ccccc2)C(=O)NCCCO)cc1,48.0*,x,x,x
COc1ccccc1N=CC1=C(O)CC(c2ccccc2)CC1=O (centres undefined),8.0,x,x,x
COC(=O)c1c(NC(=O)c2nc3nc(C)cc(C(F)F)n3n2)sc2c1CCC2,12.0,10.3,34.4*,x
COC(=O)c1ccc(COC(=O)c2ccc(SC)cc2OC)cc1,9.8,x,x,x
O=C(NCCCn1ccnc1)Nc1cccc(Cl)c1,6.4,7.0,35.7*,1
